Measurements from article PMC7819943, “Rice protein-binding microarrays: a tool to detect cis-acting elements near promoter regions in rice”.
Over roughly 35,000 sequences, “fluorescence intensity (a.u.)” has its median near 10,000; the highest 2% begin near 52,000. The full list was thinned out, with the highest values kept by preference.

The sequences below were run against T1, OsWOX13 (Oryza sativa, UniProt Q5QMM3 1-267) (assay: protein-binding microarray (RPBM); PBS, 2% BSA, 51.3 ng/ul salmon testes DNA, 50 uM zinc acetate, 200 nM TF, 25 C, 1 h; high values mean tight binding). Conditions: protein: recombinant; tags: N-terminal polyhistidine and DsRed monomer fusion (pET32a); label: CyDye5-dUTP incorporated in the synthesized complementary strand; 3' TTTTT single-stranded linker to array surface; dsDNA, one strand shown.
T1 sequence: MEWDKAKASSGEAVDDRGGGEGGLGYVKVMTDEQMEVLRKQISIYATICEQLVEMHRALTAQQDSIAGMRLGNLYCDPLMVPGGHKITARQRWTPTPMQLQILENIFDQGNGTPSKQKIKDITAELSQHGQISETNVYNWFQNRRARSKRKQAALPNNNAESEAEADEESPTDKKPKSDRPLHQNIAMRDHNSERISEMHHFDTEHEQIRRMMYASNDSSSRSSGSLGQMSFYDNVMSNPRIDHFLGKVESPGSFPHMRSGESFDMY
Method in brief: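 The binding signal is fluorescence intensity per feature, in arbitrary units, read on an Axon 4000B scanner. Polyhistidine- and DsRed-tagged transcription factors (N-terminal fusions) from E. coli BL21-CodonPlus were purified on Ni–NTA and applied at 200 nM for 1 h at 25 °C to a double-stranded, BSA-blocked custom Agilent array in buffer with 50 µM zinc acetate.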
For “GTAACGGGATGATTGAAGCTACAACGAGAATGGCAACGTCCGGAGTCACCTAGTGCAG”, the binding signal was 22200 fluorescence intensity (a.u.). “AATATAAATTTAGATTAGCAGTGGTAAGAAGAGGGACGTCCGGAGTCACCTAGTGCAG” was tested, and the binding signal was 22600 fluorescence intensity (a.u.). With “CAAAATATACTAATTTCTTCAAGCAAAGGTCCAGCCCATCCGGAGTCACCTAGTGCAG” the binding signal was 3240 fluorescence intensity (a.u.). “GAATAGACCGAAATTAATTAAGGCAGTAATCACCCAGATGCGGAGTCACCTAGTGCAG” was tested, and the binding signal was 16100 fluorescence intensity (a.u.). In the case of “TATTAAGTCTAATTAATCCATGATTAGCCTATGTGATGCTCGGAGTCACCTAGTGCAG”, the binding signal was 15300 fluorescence intensity (a.u.). With “GATGATGATGGATGCGATTGACTGATGAGACGTCTGCTAACGGAGTCACCTAGTGCAG” the binding signal was 50300 fluorescence intensity (a.u.). For “CCCTAAATTTCCGCGAAATCAGCAACCGAACACAGATTAGCGGAGTCACCTAGTGCAG”, the binding signal was 7110 fluorescence intensity (a.u.). For “TCAATAAATCATAAAACAAATTTATTAAGCCTAATTAATCCGGAGTCACCTAGTGCAG”, the binding signal was 14000 fluorescence intensity (a.u.). “CCTCCTCATCATGGCTTAATTAATTAATACTCCTAGCTGCCGGAGTCACCTAGTGCAG” was tested, and the binding signal was 29000 fluorescence intensity (a.u.). For “GCTTAATTGAAGGAGCCATGGCAGCTGTCCTCTCCCGCCGCGGAGTCACCTAGTGCAG”, the binding signal was 53200 fluorescence intensity (a.u.). In the case of “CGAAGATTGAGTCCTTTGAAGCCGAGCTCTCCATGGCCATCGGAGTCACCTAGTGCAG”, the binding signal was 17100 fluorescence intensity (a.u.). “AGGATTAATTAGGCTTAATAAATTCGTCTCGCAGTTTACACGGAGTCACCTAGTGCAG” was tested, and the binding signal was 22000 fluorescence intensity (a.u.). In the case of “TCTAGATTTGATCATTTTGACCTCTTGCTCCGTTAGATCTCGGAGTCACCTAGTGCAG”, the binding signal was 9940 fluorescence intensity (a.u.). For “TCTAATTATTTGATATTAGTTATTTTCCTTAACATTCGTGCGGAGTCACCTAGTGCAG”, the binding signal was 49900 fluorescence intensity (a.u.). In the case of “GACTAATTAATAATTAGTTAATTGACTAATCAGGATAATTCGGAGTCACCTAGTGCAG”, the binding signal was 46800 fluorescence intensity (a.u.). In the case of “ATCAAATCATATGTTAGATTGATCCTTCAATTAGTTAATTCGGAGTCACCTAGTGCAG”, the binding signal was 24400 fluorescence intensity (a.u.). With “AGTTAATTAATTAATTAGCTACGTACTCTTGTGCCTCTGTCGGAGTCACCTAGTGCAG” the binding signal was 54900 fluorescence intensity (a.u.). With “TCAATCAATCAATTAATTAGTAATTCAAAGTACTAAACACCGGAGTCACCTAGTGCAG” the binding signal was 40200 fluorescence intensity (a.u.). With “GTTAATTAATTAGTTAGTACTAGCAAACATTGGCTAAAGTCGGAGTCACCTAGTGCAG” the binding signal was 55900 fluorescence intensity (a.u.). With “TACTAATTTAGAGTATTAAACATAAACTAATAATAAAAGTCGGAGTCACCTAGTGCAG” the binding signal was 9830 fluorescence intensity (a.u.). With “CCTTAATTTTCAGTGTTAGTAATTTTCATTAACTAATTCTCGGAGTCACCTAGTGCAG” the binding signal was 16200 fluorescence intensity (a.u.). In the case of “AATTACTACTACTAATTAGCTAGTAGCTAGTTTCTGTGCTCGGAGTCACCTAGTGCAG”, the binding signal was 8060 fluorescence intensity (a.u.). “CCTTAATTAACTAACATTCAGTCAGTTAGTCACCGGATAGCGGAGTCACCTAGTGCAG” was tested, and the binding signal was 52600 fluorescence intensity (a.u.). In the case of “ATTAATTAAGTTACTGTGTTACTCCTAGCTACTCCTCCGTCGGAGTCACCTAGTGCAG”, the binding signal was 22600 fluorescence intensity (a.u.). For “AAAGTTAATCAAATTGACTAATTAGTGCTAGATATGTCCTCGGAGTCACCTAGTGCAG”, the binding signal was 60600 fluorescence intensity (a.u.).
